Only a selection was taken, and the strongest signals are over-represented in it overall.
How the values were obtained:
Assay in all cases: glycan array binding signal (z-score within array); higher = stronger binding
Details in all cases: glycan notation: IUPAC condensed, linker removed
GalNAc(b1-3)GlcNAc = target: GalNAc(b1-3)GlcNAc
Method in brief: (§1)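 Arrays were curated from the Consortium for Functional Glycomics database, 3228 in total, and kept only where the protein sequence was available. Binding is expressed as a within-array Z-score. This score was averaged across arrays of the same protein sequence at different concentrations or buffers and across linkers, and negative values can be read as non-binding.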

[1] = target: Glc(a1-4)Glc(a1-4)Glc(a1-4)Glc
Method in brief: as §1

Glc(b1-6)Glc = target: Glc(b1-6)Glc
Method in brief: as §1

[2] = target: GlcNAc(b1-2)Man(a1-3)[GlcNAc(b1-2)Man(a1-6)]Man(b1-4)GlcNAc(b1-4)GlcNAc
Method in brief: as §1

[3] = target: GlcNAc(b1-2)[GlcNAc(b1-4)]Man(a1-3)[GlcNAc(b1-4)][GlcNAc(b1-2)[GlcNAc(b1-6)]Man(a1-6)]Man(b1-4)GlcNAc(b1-4)GlcNAc
Method in brief: as §1

[4] = target: GlcNAc(b1-3)Gal(b1-4)GlcNAc(b1-3)Gal(b1-4)GlcNAc(b1-3)GalNAc
Method in brief: as §1

GlcNAc(b1-6)GalNAc = target: GlcNAc(b1-6)GalNAc
Method in brief: as §1

[5] = target: Man(a1-2)Man(a1-2)Man(a1-6)[Man(a1-3)]Man
Method in brief: as §1

[6] = target: Man(a1-2)Man(a1-3)[Man(a1-6)]Man(a1-6)[Man(a1-2)Man(a1-3)]Man(b1-4)GlcNAc(b1-4)GlcNAc
Method in brief: as §1

Man(a1-3)[Man(a1-6)]Man = target: Man(a1-3)[Man(a1-6)]Man
Method in brief: as §1

[7] = target: Man(a1-3)[Man(a1-6)]Man(a1-6)[Man(a1-3)]Man
Method in brief: as §1

[8] = target: Man(a1-3)[Man(a1-6)]Man(b1-4)GlcNAc(b1-4)GlcNAc
Method in brief: as §1

[9] = target: Man(a1-3)[Man(a1-6)]Man(b1-4)GlcNAc(b1-4)[Fuc(a1-6)]GlcNAc
Method in brief: as §1

Man(b1-4)GlcNAc = target: Man(b1-4)GlcNAc
Method in brief: as §1

MurNAc(b1-4)GlcNAc = target: MurNAc(b1-4)GlcNAc
Method in brief: as §1

[10] = target: Neu5Ac(a2-3)Gal(b1-3)GalNAc6S
Method in brief: as §1

[11] = target: Neu5Ac(a2-3)Gal(b1-3)[Fuc(a1-4)]GlcNAc(b1-3)Gal(b1-4)[Fuc(a1-3)]GlcNAc
Method in brief: as §1

[12] = target: Neu5Ac(a2-3)Gal(b1-4)GlcNAc(b1-2)Man(a1-3)[GlcNAc(b1-4)][Neu5Ac(a2-3)Gal(b1-4)GlcNAc(b1-2)Man(a1-6)]Man(b1-4)GlcNAc(b1-4)GlcNAc
Method in brief: as §1

[13] = target: Neu5Ac(a2-3)Gal(b1-4)GlcNAc(b1-3)Gal
Method in brief: as §1

[14] = target: Neu5Ac(a2-3)Gal(b1-4)GlcNAc(b1-3)Gal(b1-4)GlcNAc(b1-3)Gal(b1-4)GlcNAc
Method in brief: as §1

[15] = target: Neu5Ac(a2-3)Gal(b1-4)GlcNAc(b1-3)Gal(b1-4)GlcNAc(b1-3)Gal(b1-4)GlcNAc(b1-2)Man(a1-3)[Neu5Ac(a2-3)Gal(b1-4)GlcNAc(b1-3)Gal(b1-4)GlcNAc(b1-3)Gal(b1-4)GlcNAc(b1-2)Man(a1-6)]GalNAc
Method in brief: as §1

[16] = target: Neu5Ac(a2-3)Gal(b1-4)GlcNAc(b1-3)Gal(b1-4)[Fuc(a1-3)]GlcNAc
Method in brief: as §1

[17] = target: Neu5Ac(a2-6)Gal(b1-4)GlcNAc(b1-2)Man(a1-3)[Neu5Ac(a2-3)Gal(b1-4)GlcNAc(b1-2)Man(a1-6)]Man(b1-4)GlcNAc(b1-4)GlcNAc
Method in brief: as §1

[18] = target: Neu5Ac(a2-6)Gal(b1-4)GlcNAc(b1-2)Man(a1-3)[Neu5Ac(a2-6)Gal(b1-4)GlcNAc(b1-2)Man(a1-6)]Man(b1-4)GlcNAc(b1-4)[Fuc(a1-6)]GlcNAc
Method in brief: as §1

[19] = target: Neu5Ac(a2-6)Gal(b1-4)GlcNAc(b1-2)Man(a1-6)Man(b1-4)GlcNAc(b1-4)GlcNAc
Method in brief: as §1

[20] = target: Neu5Ac(a2-6)Gal(b1-4)GlcNAc(b1-3)Gal(b1-4)[Fuc(a1-3)]GlcNAc(b1-3)Gal(b1-4)[Fuc(a1-3)]GlcNAc
Method in brief: as §1

Neu5Ac(a2-8)Neu5Ac = target: Neu5Ac(a2-8)Neu5Ac
Method in brief: as §1

[21] = target: Neu5Ac(a2-8)Neu5Ac(a2-3)Gal(b1-4)GlcNAc
Method in brief: as §1

B1: Blon2468mut (Bifidobacterium longum) (protein)
chain: MTFIKQMMPRYVASMTAGIVAAAMAATCAFAPVANADAVSPTQETIQSTGRHFMVYYRAWRDVTMKGVNTDLPDDNWISMYDIPYGVDVVNIFSYVPSGQEEQAQPFYDKLKSDYAPYLHSRGIKLVRGIDYTGVAVNGFRTFMKEQNKTESEATEADYDAYAKQVIDKYMISVGLDGLDIDMQAHPNDADVKISDNVIRALSKHIGPKSAKPDTTMFLYDTNGSYLNPFKNVAECFDYVAYQQYGSSSDRTARAAADYQPYIGNEFVPGLTFPEEGDMNNRWYDATEPYEESHFYQVASYVREHNLGGMFVYALDRDGRNYDEDLRRIVPSNLLWTKTAIAESEGMALDTAKTAANHYLDRMSLRQVIDDNAASADKARDMVGKAANLYETNKAVLGGDYGEGFSNTYDPTLEAGLLGIDISVLQQQIDKSSEIIGADTAESDAKTALRMARDAAIDGLTGKIYTADQVSAWSQALKAALDATVPVPTPDSTDQNGNRDKVTNHKVQGQPKQLSATGISTDIIVAVGVTLAIAGVALSLSRKLS
glycan array binding signal (z-score) (GalNAc(b1-3)GlcNAc): -0.05 | glycan array binding signal (z-score) [1]: -0.064 | glycan array binding signal (z-score) (Glc(b1-6)Glc): -0.029 | glycan array binding signal (z-score) [2]: -0.069 | glycan array binding signal (z-score) [3]: -0.091 | glycan array binding signal (z-score) [4]: -0.065 | glycan array binding signal (z-score) (GlcNAc(b1-6)GalNAc): -0.094 | glycan array binding signal (z-score) [5]: -0.034 | glycan array binding signal (z-score) [6]: -0.083 | glycan array binding signal (z-score) (Man(a1-3)[Man(a1-6)]Man): -0.056 | glycan array binding signal (z-score) [7]: 0.323 | glycan array binding signal (z-score) [8]: 6.11 | glycan array binding signal (z-score) [9]: 22.6 | glycan array binding signal (z-score) (Man(b1-4)GlcNAc): -0.072 | glycan array binding signal (z-score) (MurNAc(b1-4)GlcNAc): -0.087 | glycan array binding signal (z-score) [10]: -0.077 | glycan array binding signal (z-score) [11]: 0.065 | glycan array binding signal (z-score) [12]: -0.063 | glycan array binding signal (z-score) [13]: -0.065 | glycan array binding signal (z-score) [14]: -0.05 | glycan array binding signal (z-score) [15]: -0.005 | glycan array binding signal (z-score) [16]: -0.04 | glycan array binding signal (z-score) [17]: 0.012 | glycan array binding signal (z-score) [18]: -0.077 | glycan array binding signal (z-score) [19]: -0.076 | glycan array binding signal (z-score) [20]: -0.078 | glycan array binding signal (z-score) (Neu5Ac(a2-8)Neu5Ac): -0.066 | glycan array binding signal (z-score) [21]: -0.079

— the supplement of paper PMC8728848
